Here are results for 40 molecules from PubChem BioAssay (NCATS).

Records with an inconclusive call do not appear. Entries that show only a call come without a potency. The source made the active and inactive calls. The call rests on the fitted dose curve; in most records, active means well fitted cell-killing curve with a large enough effect; inconclusive means small, poorly fitted or top-dose-only effect, or effect the other way; inactive means no such curve, though single readings can be large or run the other way.
Potency means the concentration at half of the fitted maximal effect.

The nature of this test: Quantitative High-Throughput drug screen in 47 multiple myeloma cell lines against the NCATS MIPE library collection: MOLP8_DSMZ cell viability assay (AID 1918977). Further: nearly all actives have a fitted effect of over 45% in size. The settings on record: MOLP8 myeloma viability, CellTiter-Glo ATP luminescence, 48 h; series mostly up to 45.8 µM. The source says: PI: Beverly A. Mock Ph.D.
Laboratory of Cancer Biology and Genetics,
Center for Cancer Research, National Cancer Institute,
National Institute of Health, Bethesda, Maryland
Drug resistance and disease progression are common in multiple myeloma (MM) patients, underscoring the need for new therapeutic combinations. […] We hypothesized that effective combinations would reduce MYC expression and enhance p16 activity. […] These preclinical data identify potentially useful drug combinations for evaluation in drug-resistant MM and reveal potential mechanisms of combined drug sensitivity.
Described herein is the primary MIPE qHTS used to cherrypick compounds. Validated compounds were then further tested for potential synergistic activiy.
[1] Peat TJ, Gaikwad SM, Dubois W, Gyabaah-Kessie N, Zhang S, Gorjifard S, Phyo Z, Andres M, Hughitt VK, Simpson RM, Miller MA, Girvin AT, Taylor A, Williams D, D'Antonio N, Zhang Y, Rajagopalan A, Flietner E, Wilson K, Zhang X, Shinn P, Klumpp-Thomas C, McKnight C, Itkin Z, Chen L, Kazandijian D, Zhang J, Michalowski AM, Simmons JK, Keats J, Thomas CJ, Mock BA. Drug combinations identified by high-throughput screening promote cell cycle transition and upregulate Smad pathways in myeloma. Cancer Lett. 2023 Aug 1;568:216284. doi: 10.1016/j.canlet.2023.216284. Epub 2023 Jun 24. PMID: 37356470; PMCID: PMC10408729.
SEQUENCE No. (e.g., 1, 2, 3, etc.); […] (e.g., Cells, Incubation, Reagent, etc.); VALUE and DESCRIPTION.
1; Cells; 5 uL; white, solid bottom 1536-well Greiner assay plate.
2; Compounds; 23 nL; Kalypsis pin tool (Wako USA) equipped with a 1536-well pin head to transfer to the assay plates.
3; Incubation; 48 hours; 37C incubation.
4; Reagent;5uL; CellTiter Glo (Promega).
5; Detector; 425V; Luminescence; Viewlux PerkinElmer.
NOTES (numbers refer to Sequence numbers above)
1. The cell-based screening methods employed in this study were like those previously published. Briefly, the corresponding myeloma cell lines were screened in 1,536-well plates with 500 cells, 5-uL per well for inhibition of cell viability (assessed by measuring ATP levels with CellTiterGlo).
2. NCATS MIPE 4.0 library of approved and investigational drugs were added using the Kalypsis pin tool. Wells treated with DMSO only for 100% viability and media only for 0% viability were used as controls.
3. The assay plates were covered and incubated for 48 hours in a 37C, 5% CO2 incubator with controlled humidity.
4. After 48 hours, CellTilter-GloTM luminescent substrate mix (Promega) reagent was added to the assay plate and plates we incubated for 5 min at room temperature.
5. Signal was measured as median relative luminescence units on a ViewLux (PerkinElmer) multiplate reader.
[1] Heske CM, Davis MI, Baumgart JT, Wilson K, Gormally MV, Chen L, Zhang X, Ceribelli M, Duveau DY, Guha R, Ferrer M, Arnaldez FI, Ji J, Tran HL, Zhang Y, Mendoza A, Helman LJ, Thomas CJ. Matrix Screen Identifies Synergistic Combination of PARP Inhibitors and Nicotinamide Phosphoribosyltransferase (NAMPT) Inhibitors in Ewing Sarcoma. Clin Cancer Res. 2017 Dec 1;23(23):7301-7311. doi: 10.1158/1078-0432.CCR-17-1121. Epub 2017 Sep 12. PMID: 28899971; PMCID: PMC6636827.
For orientation: ATP-based viability assays read luminescence as a measure of living cells.
Turning to `NS(=O)(=O)c1cc2c(cc1Cl)NCNS2(=O)=O`, the Potency result was “inactive”. To `Cc1ccc(C(=O)Nc2ccc(S(=O)(=O)O)c3cc(S(=O)(=O)O)cc(S(=O)(=O)O)c23)cc1NC(=O)c1cccc(NC(=O)Nc2cccc(C(=O)Nc3cc(C(=O)Nc4ccc(S(=O)(=O)O)c5cc(S(=O)(=O)O)cc(S(=O)(=O)O)c45)ccc3C)c2)c1` belongs “inactive”; to `CN1C(C(=O)Nc2ccccn2)=C(O)c2ccccc2S1(=O)=O`, “inactive”; to `COc1ccc2c(c1)c(CC(=O)O)c(C)n2C(=O)c1ccc(Cl)cc1`, “inactive”. As to `Cc1cn([C@H]2C=C[C@@H](CO)O2)c(=O)[nH]c1=O`, the Potency entry is “inactive”. To `CCN1CCCC1CNC(=O)c1cc(S(=O)(=O)CC)c(N)cc1OC` (stereo not given) belongs “inactive”; to `CC1COc2c(N3CCN(C)CC3)c(F)cc3c(=O)c(C(=O)O)cn1c23` (stereo not given), “inactive”.

In the case of `O=c1c(O)c(-c2ccc(O)c(O)c2)oc2cc(O)cc(O)c12`, the Potency result was “inactive”.

For the molecule `OCCN(CCO)c1nc(N2CCCCC2)c2nc(N(CCO)CCO)nc(N3CCCCC3)c2n1`, the Potency was 16.6 µM (active).

For `CS(=O)(=O)CCNCc1ccc(-c2ccc3ncnc(Nc4ccc(OCc5cccc(F)c5)c(Cl)c4)c3c2)o1`, the Potency is 26.4 µM (active). Then `Clc1ccc(C(c2ccccc2Cl)C(Cl)Cl)cc1` (stereo not given), with 26.4 µM (active); and `Cc1cc(C(C)(C)C)cc(C)c1CC1=NCCN1`, with “inactive”. Then `CCCNCC(O)COc1ccccc1C(=O)CCc1ccccc1` (stereo not given), with “inactive”. To `Cn1cnc2c1c(=O)[nH]c(=O)n2C` belongs 16.6 µM (active). Turning to `O=C(C1CCCCC1)N1CC(=O)N2CCc3ccccc3C2C1` (stereo not given), the Potency result was “inactive”. Then `Cc1cc(C(C)(C)C)c(O)c(C)c1CC1=NCCN1`, with “inactive”; and `CC1(C)O[C@H]2CC(=O)OC[C@]23[C@H]2CC[C@@]4(C)[C@H](c5ccoc5)OC(=O)[C@H]5O[C@]54[C@]2(C)C(=O)C[C@@H]13`, with “inactive”; and `C[C@@H]1CC(=O)NN=C1c1ccc(NN=C(C#N)C#N)cc1`, with 26.4 µM (active).

For `NC(=O)NO`, the Potency is 3.32 µM (active). Then `COc1cc2nc(N3CCN(C(=O)C4COc5ccccc5O4)CC3)nc(N)c2cc1OC` (stereo not given), with “inactive”; and `COc1cc2nc(N3CCN(C(=O)c4ccco4)CC3)nc(N)c2cc1OC`, with 20.9 µM (active). As to `CN1C2CCC1CC(OC(=O)C(CO)c1ccccc1)C2` (stereo not given), the Potency result was “inactive”. To `CC(C)NCC(O)c1ccc(O)c(O)c1` (stereo not given) belongs 23.5 µM (active); to `C[C@](N)(Cc1ccc(O)c(O)c1)C(=O)O`, 13.2 µM (active); to `CCC1(c2ccccc2)C(=O)NCNC1=O`, “inactive”. To `Clc1ccc2c(c1)C(N1CCNCC1)=Nc1ccccc1O2` belongs “inactive”; to `CN(Cc1cnc2nc(N)nc(N)c2n1)c1ccc(C(=O)N[C@@H](CCC(=O)O)C(=O)O)cc1`, 6.62 µM (active); to `O=C1c2c(O)ccc(O)c2C(=O)c2c(NCCNCCO)ccc(NCCNCCO)c21`, 1.32 µM (active).

As for `CC(=O)OCC(CCn1cnc2cnc(N)nc21)COC(C)=O`, the Potency entry is “inactive”. Then `Cc1cn([C@H]2C[C@H](N=[N+]=[N-])[C@@H](CO)O2)c(=O)[nH]c1=O`, with “inactive”. As for `NC(CO)C(=O)NNCc1ccc(O)c(O)c1O` (stereo not given), the Potency is 10.5 µM (active). To `CCOC(=O)Nc1ccc(NCc2ccc(F)cc2)nc1N` belongs “inactive”; to `CC#C[C@]1(O)CC[C@H]2[C@@H]3CCC4=CC(=O)CCC4=C3[C@@H](c3ccc(N(C)C)cc3)C[C@@]21C`, 2.35 µM (active); to `O=C(CCCN1CCC(O)(c2ccc(Cl)cc2)CC1)c1ccc(F)cc1`, “inactive”. To `Cn1c(=O)c2[nH]cnc2n(C)c1=O` belongs “inactive”. Then `Clc1ccc2nsnc2c1NC1=NCCN1`, with “inactive”. For `CC(C)Cc1ccc(C(C)C(=O)O)cc1` (stereo not given), the Potency entry is “inactive”. To `COc1ccc2[nH]cc(CCNC(C)=O)c2c1` belongs “inactive”; to `CN(CCOc1ccc(NS(C)(=O)=O)cc1)CCc1ccc(NS(C)(=O)=O)cc1`, “inactive”. Then `CCOC(=O)C(C)(C)Oc1ccc(Cl)cc1`, with “inactive”.
